# ADAM10 inh: inhibits human ADAM10; inhibition, % at 7 µM; O14672; hit rate 0.62% among 370,000; AID 720582; recombinant ADAM10, EDANS/DABCYL FRET peptide cleavage, 3 h;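 active = inhibition above a per-campaign cutoff equal to the mean of compounds falling between control-based bounds plus 3 SD, cut at about 20% in these data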;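 also: 0% = DMSO wells while the 100% control is not disclosed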
# Target sequence (O14672 214-748 limits assumed): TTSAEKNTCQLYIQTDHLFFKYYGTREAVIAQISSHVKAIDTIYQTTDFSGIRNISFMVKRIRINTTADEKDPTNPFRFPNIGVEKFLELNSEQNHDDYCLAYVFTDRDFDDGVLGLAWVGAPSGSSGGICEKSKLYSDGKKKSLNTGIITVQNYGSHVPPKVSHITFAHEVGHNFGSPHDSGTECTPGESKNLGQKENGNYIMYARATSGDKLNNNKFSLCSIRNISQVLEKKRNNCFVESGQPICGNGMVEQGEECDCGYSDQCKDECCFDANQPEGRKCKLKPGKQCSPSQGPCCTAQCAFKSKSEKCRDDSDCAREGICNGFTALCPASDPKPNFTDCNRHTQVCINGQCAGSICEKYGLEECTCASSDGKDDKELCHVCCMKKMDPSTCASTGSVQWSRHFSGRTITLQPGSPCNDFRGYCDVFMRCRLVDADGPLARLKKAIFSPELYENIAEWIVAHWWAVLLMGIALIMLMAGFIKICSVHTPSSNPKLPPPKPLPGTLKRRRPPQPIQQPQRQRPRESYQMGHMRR
# NPR2 activator: GC-B (human) receptor activation; AID 1920062; HEK293-GC-B cells, CNP EC30, cGMP TR-FRET; 0% at EC30 CNP, 100% saturating CNP; activation, % at 10 µM; hit rate 0.11% among 370,000;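 active = activation at 10 µM reaching about 35% in either raw or pattern-adjusted values, limit read from the data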
# GC-A act: GC-A (human) enzyme activation; activation, % at 10 µM; HEK293 GC-A cells, cGMP TR-FRET, EC30 ANP; 0% at EC30 ANP, 100% saturating ANP; P16066; hit rate 0.14% among 370,000; AID 1671463; in the data active = activation above about 40%
# FAS TE block: blocks the thioesterase domain of human fatty acid synthase | hit rate 0.67% among 360,000 | inhibition, % at 15 µM | P49327 | recombinant FAS-TE, OMFH fluorogenic substrate, fluorescence endpoint;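 active = compounds whose normalised, plate-corrected inhibition of enzyme fluorescence in the single-dose primary screen is 50% or more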;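 also: 0% = DMSO with enzyme and 100% = substrate without enzyme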
# ADAM17 inh: ADAM17 inhibition, QFRET primary screen | P78536 | recombinant ADAM17, EDANS/DABCYL FRET peptide cleavage | inhibition, % at 6.95 µM | hit rate 0.83% among 370,000;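 active = inhibition above the mean of compounds lying between control limits plus 3 SD, set per campaign, cut at about 8.5% in these data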;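 also: 0% = DMSO-only wells as the low control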
# ADAM10 ctr: inhibits human ADAM10 in ADAM17 exosite counter-screen; shares compounds with ADAM17 inh; recombinant ADAM10, EDANS/DABCYL FRET peptide cleavage, 3 h; inhibition, % at 6.95 µM; hit rate 47% among 2,900; AID 743256;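 active = mean inhibition over the triplicate runs exceeds the activity threshold set in the earlier primary screen, cut at about 20% in these data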;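 also: 0% = DMSO wells and 100% = marimastat wells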
# ADAM17 confirm: confirmation of inhibitors of human ADAM17; shares compounds with ADAM17 inh; recombinant ADAM17, EDANS/DABCYL QFRET peptide cleavage; inhibition, % at 6.95 µM; hit rate 65% among 2,900;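 active = mean inhibition across replicates above the hit cutoff set in the primary screen, cut at about 8.5% in these data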;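 also: 0% = DMSO wells and 100% = marimastat wells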
# The depositor's hits bear a star; i = inactive; x = no result shown. In the library only some 2% were active in any assay of this set; here they are far more common.
SMILES,ADAM10 inh,NPR2 activator,GC-A act,FAS TE block,ADAM17 inh,ADAM10 ctr,ADAM17 confirm
C[C@@H]1CCCCO[C@H](CN(C)S(=O)(=O)c2cccs2)[C@H](C)CN([C@@H](C)CO)C(=O)c2cc(NC(=O)NC3CCCCC3)ccc2O1,15,3,1,14,11*,28*,16*
O=C(NC(CSCc1ccccc1)C(=O)N/N=C/c1ccc(O)cc1O)c1ccc([N+](=O)[O-])cc1 (centres undefined),11,-11,-6,50,14*,19,17*
O=C(CN1CCN(c2nc(-c3ccccc3)cs2)CC1)Nc1ccc(Cl)c(Cl)c1,13,-2,2,x,8.8*,19,12*
COc1ccc(-n2c(SCC(=O)NNC(=S)Nc3ccc(C)cc3)nnc2-c2ccccc2)cc1,8,-13,-10,x,2,x,x
CC1C=CC=CCCC=CC=CC=CC=CC(OC2O[C@H](C)[C@@H](O)[C@H](N)[C@@H]2O)CC(O)C(C(=O)O)C(O)CC(=O)CC(O)C(O)CCC(O)CC(O)CC(O)CC(=O)OC(C)C(C)C1O (some centres undefined),-29,-2,3,x,-9,x,x
CN(C)c1ccc2c(c1)OC(N)=C(C#N)C2c1cccc(F)c1 (centres undefined),x,x,x,-46,x,x,x
CCc1nc2ccc(C(=O)Nc3ccc4c(c3)OCC(=O)N4)cn2c1N(CC)Cc1cccc(Br)c1,14,4,-6,12,9.1*,16,12*
COc1ccc(S[C@]2(C(=O)N3CCCC3)CC(=O)N(C(=O)C3CC3)[C@@H]2c2ccc(OC)cc2)cc1,5,-3,-3,x,1,x,x
CCn1c(SCC(=O)Nc2ccccc2-c2ccccc2)nnc1-c1cnccn1,5,0,-1,x,0,x,x
O=C(CCNC(=O)c1ccc(Cl)cc1)NCCC1=CCCCC1,4,-7,-3,17,8.7*,14,9.2*
CNS(=O)(=O)c1ccc(C(=O)NCC(=O)NCCC(c2ccccc2)c2ccccc2)cc1,3,-4,-3,-4,9.7*,6,2
CCc1noc(C)c1C(=O)OC(C)C(=O)Nc1ccc2c(c1)OCO2 (centres undefined),-12,2,-1,-8,8.8*,15,13*
CCC(C)(C)n1nnnc1C(c1ccc(C)cc1)N(Cc1ccco1)Cc1cccs1 (centres undefined),13,-16,-21,23,9.4*,7,5
CN(C)c1ccc(N=Nc2ccccc2C(=O)OCC(=O)N2CCCCCC2)cc1,18,-3,-4,20,13*,16,8.7*
Cc1cc(Cl)ccc1OC(C)C(=O)Nc1cccc(S(=O)(=O)N2CCOCC2)c1 (centres undefined),-9,0,1,19,-4,x,x
O=C(Nc1nc(-c2ccc(F)cc2)cs1)C1CCN(C(=O)c2ccc(F)cc2)CC1,12,-10,8,15,4,x,x
Cc1ccnc(NC(c2ccsc2)c2ccc3ccc(C)nc3c2O)c1 (centres undefined),6,2,0,1,4,x,x
CC(=O)c1ccc(NC(=O)c2ccc3c(=O)n4c(nc3c2)CCCCC4)cc1,-3,4,4,0,1,x,x
CCCCCCN1C[C@H](n2cc(C3CC3)nn2)[C@@H](O)C[C@@H]1c1ccc(C)cc1,13,-10,-12,32,15*,17,8
COc1ccc(S[C@]2(C(=O)N(C)C)CC(=O)N(C(=O)CCc3ccccc3)[C@@H]2c2ccc(OC)cc2)cc1,9,-1,7,x,10*,14,9.8*
CO[C@H]([C@H](C)/C=C/N(C)C=O)[C@@H](C)C(=O)CC[C@H](C)[C@H](O)[C@H](C)[C@H]1OC(=O)/C=C/C(C)=C/C[C@H](O)C[C@@H]2C=CC[C@@H](C[C@H](OC)[C@@H](CO)[C@@H](OC)C[C@@H](OC)[C@@H]1C)O2,16,-28,-28,x,6,x,x
COc1ccccc1NS(=O)(=O)c1cc(NC(=O)CNC(=O)c2ccccc2)ccc1C,16,-3,-2,-6,9.1*,5,5
O=C(Cc1ccc(NC(=O)C2CCCN(C(=O)c3ccccc3)C2)cc1)Nc1ccc(C(=O)N2CCOCC2)cc1 (centres undefined),2,0,-2,-8,10*,-2,5
CC(C)CN1C(=O)C[C@]2(C(=O)N(C)c3ccc(NC(=O)C(C)(C)C)cc32)C1c1ccccc1 (some centres undefined),-5,6,2,x,-3,x,x
O=C(OCc1ccccc1)N1CCC2CC1c1cc(N3CCN(C(=S)NCCc4ccccc4)CC3)ccc12 (centres undefined),-4,4,1,25,1,x,x
SMILES,ADAM10 inh,NPR2 activator,GC-A act,FAS TE block,ADAM17 inh,ADAM10 ctr,ADAM17 confirm
Cc1ccc(Nc2ncnc3sc(C)c(C)c23)cc1C,7,6,-4,2,9.1*,3,6
CC(=O)N(C)c1ccc(N=Nc2ccc3ncccc3c2)cc1,17,-4,0,-7,9.6*,1,5
Cc1ccc(-n2c(SCC(=O)c3ccc(F)cc3)nnc2-c2cnccn2)cc1,1,-9,4,x,1,x,x
O=[N+]([O-])c1cnc2ccccc2c1Sc1ccccc1,-6,18,8,x,-2,x,x
Cc1ccc(-n2c(SCC(=O)c3ccc(Br)cc3)nnc2-c2ccncc2)cc1,1,-19,-14,x,0,x,x
COc1cccc(N=C2SC(C(=O)Nc3ccc(F)cc3)CC(=O)N2C)c1 (centres undefined),7,-4,3,12,10*,25*,11*
CC(=O)Nc1ccc(C(=O)N2CCCCC2c2cc(C(=O)Nc3cccc4c3CCCC4)no2)cc1 (centres undefined),-8,5,-3,9,3,x,x
O=S(=O)(NCc1cn(Cc2ccccc2)nn1)c1ccccc1Br,-1,1,0,x,1,x,x
COc1cc(C)c2c(c1C=O)Oc1c(c(C)c(O)c3c1C(O)OC3=O)OC2=O (centres undefined),6,3,-1,20,39*,6,6
CCOC(=O)[C@]12CCCCC/C=C\1N(CCc1ccc(Cl)cc1)C(=O)[C@H]2CC(=O)NCc1ccccc1,14,-6,-5,x,11*,25*,12*
CC(COc1ccc(S(C)(=O)=O)cc1)CN1CCC(C(O)(c2ccccc2)c2ccccc2)CC1 (centres undefined),-7,-20,-18,x,-3,x,x
COCCCN1C(=O)[C@H](CC(=O)NCc2cccc(C(F)(F)F)c2)[C@]2(C(=O)OC)CCCCC=C12,-6,-4,4,x,-5,x,x
CCOC(=O)N1CCN(C(=O)C[C@H]2C[C@@]3(C(=O)OC)C(=C[C@H](C(C)(C)C)O[C@@H]3C)N(CCc3ccc(OC)c(OC)c3)C2=O)CC1,-1,5,2,x,-1,x,x
CN1CCC(N[C@@H](Cc2ccccc2)C(=O)NCC(c2ccccc2)c2ccccc2)(C(=O)NC2CCCCC2)CC1,7,-18,-26,x,3,x,x

# Screening results (PubChem)
